Data from the supplement of paper PMC13392028.

System: PvIESI-1 RRM domain (Plasmodium vivax PVP01_0939900 aa 896-1203, GST fusion)
Assay: RBNS R-value (6-mer enrichment in protein-bound RNA vs input library) (ratio); higher = stronger binding preference; the methods of the paper give 50 / 100 / 500 nM protein instead
Procedure: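 RNA Bind-n-Seq: recombinant GST-tagged IESI-1 RRM domain was incubated at room temperature with a random 40-nt in vitro transcribed RNA library at 250, 500 or 1000 nM protein. Bound RNA was pulled down on glutathione beads and sequenced. R-value is the enrichment of each 6-mer in the bound RNA relative to the input library. Each 6-mer sits inside the random 40-mer context, not as an isolated oligo. Values are replicate 1 only.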

| Sequence | RBNS R-value (protein concentration: 250 nM) | RBNS R-value (protein concentration: 500 nM) | RBNS R-value (protein concentration: 1000 nM) |
| --- | --- | --- | --- |
| GUUGAU | 2.7 | 2.98 | 2.73 |
| CACCCG | 1.41 | 1.76 | 1.77 |
| UAUGAU | 3.09 | 3.27 | 3.27 |
| CCUUGA | 1.7 | 1.88 | 1.91 |
| UGAUUG | 3.56 | 3.76 | 3.39 |
| AUUGAU | 3.54 | 3.72 | 3.67 |
| AUGAUG | 5.14 | 5.26 | 5.02 |
| GAUGAC | 2.47 | 2.67 | 2.51 |
| AGUGAU | 2.41 | 2.69 | 2.63 |
| GAUUUG | 2.81 | 2.87 | 2.62 |
| CGAUGA | 2.37 | 2.7 | 2.6 |
| GAUGCC | 1.89 | 2.11 | 2.06 |
| UUGAUG | 4.85 | 5.06 | 4.68 |
